Data taken from PubChem BioAssay AID652154 (Broad Institute, 2013).
Among all 360,000 compounds or so, about 4,200 (1.2%) were called active.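 How the source made its calls: active means mean replicate inhibition at least 60% with every replicate also reaching 60%; inconclusive means only one of the two criteria is met; inactive means mean below 60% and not all replicates reaching 60%.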 For the sample, actives were picked, then their nearest neighbours and some compounds at random.

Test: inhibitors of PAX8-driven TPO luciferase reporter, primary screen, RMG-I cells, single concentration (AID 652154);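 further: luciferase light reporting Pax8 driven TPO promoter activity; plate controls were median of neutral control wells for no effect and mitoxantrone controls for full effect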
Conditions: SteadyGlo, 24 h, at 12.6 µM, active compounds read high
For `C[C@H](CO)N1C[C@H](C)[C@@H](CN(C)C(=O)c2cnccn2)Oc2ncc(-c3ccccc3F)cc2C1=O`, the inhibition was 2.74% (inactive). For `COc1cc(/C=N/Nc2ccc(C)cc2)cc(Br)c1O`, the inhibition was -15% (inactive). With `CCOc1ccc(C(CC(=O)O)n2cnnn2)cc1OC` (centres undefined) the inhibition was 7.25% (inactive). In the case of `O=C1NC(c2cc3c(cc2Cl)OCO3)Oc2ccccc21` (centres undefined), the inhibition was -6.52% (inactive). With `C[C@@H]1CN([C@@H](C)CO)C(=O)c2cc(NC(=O)Nc3ccc(C(F)(F)F)cc3)ccc2O[C@@H](C)CCCCO[C@H]1CN(C)C(=O)c1ccccc1` the inhibition was 84.4% (active). In the case of `CN(C[C@@H]1[C@H](c2ccccc2)[C@@H](CO)N1Cc1ccccn1)S(C)(=O)=O`, the inhibition was -9.74% (inactive). With `C[C@H]1CN([C@@H](C)CO)S(=O)(=O)c2ccc(C3=CCCC3)cc2O[C@H]1CN(C)C(=O)Cc1ccncc1` the inhibition was 1.78% (inactive). In the case of `Cc1onc(NC(=O)c2ccc([N+](=O)[O-])o2)c1Br`, the inhibition was 12.3% (inactive). In the case of `Cc1ccc(S(=O)(=O)N(C)C[C@H]2OCCCC[C@@H](C)Oc3ccc(NS(C)(=O)=O)cc3C(=O)N([C@H](C)CO)C[C@@H]2C)cc1`, the inhibition was -9.1% (inactive). For `OC[C@@H]1CN(Cc2cccs2)C[C@H](n2cnc3c(NC4CCCC4)ncnc32)O1`, the inhibition was -6.69% (inactive). In the case of `O=C(C[C@H]1C[C@@H]2c3cc(NC(=O)c4cccnc4)ccc3O[C@@H]2[C@@H](CO)O1)NCc1ccccc1F`, the inhibition was -5.11% (inactive). For `N#Cc1c(NC(=O)C2CCCO2)sc2c1CCCCC2` (centres undefined), the inhibition was -175% (inactive). For `COc1ccccc1NC(=O)N1CCCCN2[C@H](C1)[C@H](c1ccc(-c3ccccc3)cc1)[C@@H]2CO`, the inhibition was -14.1% (inactive). With `O=C(NCCc1ccccc1)c1cccc(NC(=O)c2ccccc2)c1` the inhibition was -77.4% (inactive). With `CS(=O)(=O)Nc1cccc(-c2cn3ccccc3n2)c1` the inhibition was -44.1% (inactive). With `C[C@H](CO)N1C[C@H](C)[C@H](CN(C)C(=O)CCN(C)C)OCc2ccccc2-c2c(n(C)c3ccccc23)C1=O` the inhibition was -16% (inactive). For `O=S(=O)([N-]c1nc2ccccc2nc1-[n+]1ccc(Cc2ccccc2)cc1)c1ccc(Br)s1`, the inhibition was 70.9% (active). With `COc1ccccc1CNC(=O)C[C@H]1CC[C@@H](NC(=O)CN(C)C)[C@@H](CO)O1` the inhibition was -11.2% (inactive). In the case of `Cc1cc(C(=O)Nc2cccc3c2O[C@@H](CN(C)C(=O)Nc2ccc(F)cc2)[C@H](C)CN([C@@H](C)CO)C3=O)n(C)n1`, the inhibition was 7.05% (inactive). With `C[C@@H]1CCCCO[C@H](CN(C)CC2CCCCC2)[C@H](C)CN([C@H](C)CO)C(=O)c2cc(NS(=O)(=O)c3ccc(F)cc3)ccc2O1` the inhibition was 53.6% (inactive). With `C[C@@H]1CCCCO[C@H](CN(C)C(=O)NC2CCCCC2)[C@H](C)CN([C@@H](C)CO)C(=O)c2cc(NC(=O)Nc3ccc(F)cc3)ccc2O1` the inhibition was 52.5% (inactive). With `CC(C)NC(=O)N[C@H]1CC[C@@H](CC(=O)NCc2ccc(Oc3ccccc3)cc2)O[C@@H]1CO` the inhibition was -20.9% (inactive). For `C[C@@H]1CCCCO[C@H](CN(C)S(C)(=O)=O)[C@@H](C)CN([C@H](C)CO)C(=O)c2cc(NS(=O)(=O)c3ccc(Cl)cc3)ccc2O1`, the inhibition was 7.33% (inactive). In the case of `C[C@H]1CCCCO[C@H](CN(C)Cc2ccccc2)[C@@H](C)CN([C@@H](C)CO)C(=O)c2cc(NC(=O)NC3CCCCC3)ccc2O1`, the inhibition was 5.95% (inactive). In the case of `COc1ccc(C(=O)NNC(=O)c2cc(C)[nH]n2)cc1`, the inhibition was -12.8% (inactive). For `CC=Cc1ccc2n(c1=O)C[C@@H]1[C@@H](CO)[C@H](C(=O)NCC(F)(F)F)N(CCc3ccccc3)[C@H]21` (mixture of isomers), the inhibition was 5.7% (inactive). With `CC(=O)N1CCOc2ccc(S(=O)(=O)N3CCN(c4cccc(C(F)(F)F)c4)CC3)cc21` the inhibition was 92.2% (active). In the case of `O=C(NC1=CC(=O)c2ccccc2C1=O)c1ccccc1`, the inhibition was 99.2% (active). In the case of `COc1ccccc1NC(=O)N[C@H]1C=C[C@@H](CC(=O)N[C@@H](C)c2ccccc2)O[C@@H]1CO`, the inhibition was 4.41% (inactive). With `C[C@H](CO)N1C[C@H](C)[C@H](CN(C)C(=O)NC2CCCCC2)OCCCC[C@H](C)Oc2ccc(NC(=O)Nc3ccc4c(c3)OCO4)cc2C1=O` the inhibition was 29.3% (inactive). With `O=c1cc(O)c(-c2cccc(C(F)(F)F)c2)c(Cl)[nH]1` the inhibition was 4.02% (inactive). In the case of `O=C(O)C(=Cc1ccc([N+](=O)[O-])cc1)CCc1ccccc1`, the inhibition was 8.95% (inactive). With `COc1ccc2nc3n(c(=O)c2c1)-c1ccc(Cl)cc1C(=O)NC3Cc1ccccc1` (centres undefined) the inhibition was 82.6% (active). With `O=C1OCC2=C1C(c1ccc(Cl)cc1)c1cc3c(cc1O2)OCO3` (centres undefined) the inhibition was 11% (inactive). In the case of `C[C@H](CO)N1C[C@H](C)[C@H](CN(C)CC2CC2)Oc2ccc(NC(=O)c3ccncc3)cc2C1=O`, the inhibition was -14.7% (inactive). For `Cc1cccc(NC(=O)CCN2CC(C)CC(C)C2)c1` (centres undefined), the inhibition was 2.21% (inactive). In the case of `COCC(=O)Nc1ccc2c(c1)C(=O)N(C)C[C@@H](OC)[C@H](C)CN(C(=O)c1cccnc1)[C@H](C)CO2`, the inhibition was -16.5% (inactive). With `CC(C)NC(=O)Nc1ccc2c(c1)C(=O)N([C@H](C)CO)C[C@@H](C)[C@@H](CN(C)C(=O)c1ccncc1)OCCCC[C@H](C)O2` the inhibition was 1.42% (inactive). For `C[C@@H](O)C#Cc1ccc([C@@H]2[C@H]3CN(S(=O)(=O)c4ccccc4)CCCCN3[C@H]2CO)cc1`, the inhibition was -13.8% (inactive). In the case of `COc1ccc(-c2nc3ccc(Br)cn3c2Cc2ccc(C)cc2)cc1OC`, the inhibition was -53.2% (inactive). In the case of `CC(=O)N(C)C[C@@H]1Oc2ncc(C#Cc3ccc(F)cc3)cc2C(=O)N([C@H](C)CO)C[C@@H]1C`, the inhibition was -8.23% (inactive). For `O=C(Nc1ccccc1F)N1CC(=O)N2[C@H](C1)[C@@H](c1ccc(C#CC3CC3)cc1)[C@@H]2CO`, the inhibition was -14.6% (inactive). For `C[C@@H]1CCCCO[C@H](CN(C)C(=O)NC2CCCCC2)[C@H](C)CN([C@H](C)CO)C(=O)c2cc(NS(=O)(=O)c3ccc(Cl)cc3)ccc2O1`, the inhibition was 53.7% (inactive). In the case of `C[C@@H]1CCCCO[C@@H](CN(C)Cc2ccc(C(F)(F)F)cc2)[C@H](C)CN([C@H](C)CO)C(=O)c2cc(NS(=O)(=O)c3ccc(F)cc3)ccc2O1`, the inhibition was 104% (active). With `O=C(NCCN1CCOCC1)c1ccc2c(c1)N(Cc1cccc(Cl)c1)C(=O)c1ccccc1S2(=O)=O` the inhibition was -1.71% (inactive). For `COc1cccc(C(=O)Nc2nc3ccc(S(C)(=O)=O)cc3s2)c1`, the inhibition was 80.8% (active). In the case of `C/C=C/c1cnc2c(c1)C(=O)N([C@@H](C)CO)C[C@@H](C)[C@@H](CN(C)C(=O)C1CCOCC1)O2`, the inhibition was -0.814% (inactive). For `O=C(N[C@H]1CC[C@H](CCNS(=O)(=O)c2ccc(F)cc2)O[C@H]1CO)C1CCC1`, the inhibition was 5.47% (inactive). With `COc1cc(SC)ccc1C(=O)Nc1nc(C)cs1` the inhibition was 72.7% (active). With `C[C@@H]1CN([C@@H](C)CO)C(=O)c2cc(NS(=O)(=O)c3ccccc3)ccc2O[C@H]1CN(C)CC1CC1` the inhibition was -3.75% (inactive). In the case of `C[C@@H]1CCCCO[C@@H](CN(C)S(=O)(=O)c2cn(C)cn2)[C@H](C)CN([C@H](C)CO)C(=O)c2cc(NS(=O)(=O)c3ccc(Cl)cc3)ccc2O1`, the inhibition was 4.97% (inactive). For `C[C@@H]1CCCCO[C@H](CN(C)C(=O)NC2CCCCC2)[C@H](C)CN([C@H](C)CO)C(=O)c2cc(NC(=O)Nc3ccc(F)cc3)ccc2O1`, the inhibition was 70.7% (active). For `C[C@H](CO)N1C[C@H](C)[C@H](CN(C)C(=O)Nc2ccc3c(c2)OCO3)Oc2cc(C#Cc3ccncc3)ccc2S1(=O)=O`, the inhibition was 72.2% (active). For `C[C@@H]1CCCCO[C@@H](CN(C)Cc2ccc(Cl)c(Cl)c2)[C@H](C)CN([C@H](C)CO)C(=O)c2cc(NC(=O)Nc3ccc(F)cc3)ccc2O1`, the inhibition was 102% (active). With `CN(C)CC#Cc1ccc([C@@H]2[C@H](CO)N3C(=O)CN(C(=O)Cc4cccnc4)C[C@@H]23)cc1` the inhibition was 17.8% (inactive). With `C/C=C/c1ccc(C2[C@H]3CNC[C@@H]2N3C(=O)Nc2cc(F)ccc2F)cc1` (some centres undefined) the inhibition was -0.3% (inactive). With `CCC(=O)N(C)C[C@@H]1Oc2cc(-c3ccccc3OC)ccc2S(=O)(=O)N([C@H](C)CO)C[C@H]1C` the inhibition was -9.48% (inactive). In the case of `C[C@@H]1CN([C@@H](C)CO)S(=O)(=O)c2ccc(-c3cccc(C(=O)N(C)C)c3)cc2O[C@@H]1CN(C)C`, the inhibition was -0.377% (inactive). In the case of `O=C(NNc1ccccc1Cl)C(O)(c1cccc(C(F)(F)F)c1)c1cccc(C(F)(F)F)c1`, the inhibition was 66.8% (active). In the case of `CCOCc1nnc(NC(=O)CCS(=O)(=O)Cc2ccccc2)s1`, the inhibition was 50.3% (inactive). With `COc1cccc(C(=O)Nc2nnc(S(=O)(=O)N(C)c3ccccc3)s2)c1` the inhibition was 2.52% (inactive). With `COc1cc(OC)cc(C(=O)N[C@H](C(=O)Nc2nc3ccccc3[nH]2)C(C)C)c1` the inhibition was 81.6% (active). With `CCCNC(=O)Nc1ccc2c(c1)C(=O)N(C)C[C@@H](OC)[C@H](C)CN(CCC)[C@@H](C)CO2` the inhibition was -1.74% (inactive). In the case of `O=C(NC1CCC1)[C@@H]1[C@@H](CO)[C@@H]2Cn3c(ccc(/C=C/c4ccccc4)c3=O)[C@@H]2N1Cc1ccncc1`, the inhibition was 7.46% (inactive). In the case of `O=C(C1CCCCC1)N1CC2(C1)[C@H](c1ccccc1)[C@@H](CO)N2CCC(F)(F)F`, the inhibition was -17.1% (inactive). With `C/C=C/c1ccc2c(c1)O[C@@H](CN(C)CC1CCOCC1)[C@@H](C)CN([C@H](C)CO)S2(=O)=O` the inhibition was -8.71% (inactive). In the case of `CC(C)NC(=O)Nc1ccc2c(c1)C(=O)N([C@@H](C)CO)C[C@@H](C)[C@H](CN(C)Cc1ccc(C(=O)O)cc1)O2`, the inhibition was -28.1% (inactive). With `CN(C)CC#Cc1ccc([C@@H]2[C@H](CO)N3CCCCN(C(=O)NC4CCCC4)C[C@@H]23)cc1` the inhibition was 6.59% (inactive). With `COc1ccc(C#Cc2ccc([C@H]3[C@@H](CO)N4CCCCN(C(=O)Nc5ccccc5)C[C@H]34)cc2)cc1` the inhibition was 85.6% (active).
